Data published in PubChem BioAssay (Tox21).
“And” between values parts separate entries of the source, which are not always exact repeats. Identical values can stand only once. Results filed as inconclusive are left out. The source made the active and inactive calls. Unless noted, the call rests on the fitted dose curve; in most records, active means well fitted curve in the direction sought with a large enough effect in the repeat runs; inconclusive means weak or mixed curves; inactive means no such curve, though single readings can be large; an effect the other way counts as inactive or inconclusive.

Key:
[1] = qHTS assay to identify small molecule antagonists of the sonic hedgehog signaling (Shh) pathway (AID 1259369; calls by dose curve; further: nearly all actives have a fitted effect of over 45% in size; further: potency means the concentration at half of the fitted maximal effect)
Method in brief: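 Antagonist mode: compound added to 3T3 Gli1-Luc cells followed by conditioned-medium stimulation, 24 h at 37 C, 5% CO2. Inhibition taken as loss of Gli1-driven luciferase luminescence.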

[2] = target: Estrogen receptor beta (Homo sapiens) (UniProt Q92731); experiment: qHTS assay to identify small molecule agonists of the estrogen receptor beta (ER-beta) signaling pathway (AID 1259377; active means well fitted activation curve with a large enough effect in the signal ratio in the repeat runs, not every such curve was filed as active; the % refers to the signal ratio)
Method in brief: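 A UAS-controlled beta-lactamase reporter in ER-beta-UAS-bla HEK293T cells reports receptor activation. Compounds act for 16 hr at 37C in 2% charcoal-stripped serum, and a FRET substrate is read by fluorescence after 2 hours.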

[3] = target: Estrogen receptor beta (Homo sapiens) (UniProt Q92731); experiment: qHTS assay to identify small molecule antagonists of the estrogen receptor beta (ER-beta) signaling pathway (AID 1259378; active means well fitted inhibition curve with a large enough effect in the signal ratio in the repeat runs, not every such curve was filed as active; the % refers to the signal ratio; further: potency means the concentration at half of the fitted maximal effect)
Method in brief: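 ER-beta-UAS-bla HEK293T cells in 2% charcoal-stripped FBS medium treated with compound plus 1nM final 17-beta-estradiol for 16 hr at 37C. Beta-lactamase reporter read by FRET substrate fluorescence after 2 hours at room temperature.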

[4] = qHTS assay to identify small molecule agonists of the androgen receptor (AR) signaling pathway in the presence of an antagonist - cell viability counter screen (AID 1259379); further: nearly all actives have a fitted effect of over 25% in size; further: potency means the concentration at half of the fitted maximal effect
Method in brief: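 Cytotoxicity counter-screen run in the same wells as the nilutamide-challenged (3.0 µM final) AR agonist assay in MDA-kb2 cells. Compounds tested at 15 concentrations for 16 h, 37 °C without CO2; CellTiter-Fluor fluorescence read.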

[5] = qHTS assay to identify small molecule agonists of the estrogen receptor beta (ER-beta) signaling pathway - cell viability counter screen (AID 1259380); further: nearly all actives have a fitted effect of over 30% in size; further: potency means the concentration at half of the fitted maximal effect
Method in brief: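 Cell viability counter screen: CellTiter-Glo luminescence (30 min, room temperature) measured in the same wells as the beta-lactamase readout, after 16 hr compound exposure at 37C of ER-beta-bla HEK293T cells in 2% charcoal-stripped FBS medium.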

[6] = qHTS assay to identify small molecule antagonists of the estrogen receptor beta (ER-beta) signaling pathway - cell viability counter screen (AID 1259382); further: series mostly up to about 92 µM; nearly all actives have a fitted effect of over 55% in size
Method in brief: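 Cytotoxicity was measured in the same wells by CellTiter-Glo luminescence after 30 min at room temperature. Cells were ER-beta-bla HEK293T in charcoal-stripped serum, given compound together with 1 nM E2 and incubated 16 h at 37C.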

[7] = qHTS assay to identify small molecule agonists or antagonists of the thyroid stimulating hormone receptor (TSHR) signaling pathway - wild type cell line counter screen (AID 1259384; calls by dose curve)
Method in brief: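 Wild-type Hek293 cells, 800/well, 18 h at 37C, then compound with Ro20-1724 for 30 min RT. cAMP by HTRF (cAMP-d2/anti-cAMP cryptate), 1 h RT, fluorescence read. 15 concentrations, triplicates.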

[8] = target: Thyrotropin receptor (Homo sapiens) (UniProt P16473); experiment: qHTS assay to identify small molecule antagonists of the thyroid stimulating hormone receptor (TSHR) signaling pathway (AID 1259385; calls by dose curve; further: nearly all actives have a fitted effect of over 20% in size)
Method in brief: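 TSHR-HEK293 cells (800/well) plated 18 h, then compounds with Ro20-1724 and TSH at 1.5 ng/mL final, 30 min at room temperature. cAMP quantified by HTRF (cAMP-d2/anti-cAMP-cryptate, 1 h); 15 concentrations in triplicate.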

[9] = qHTS assay to identify small molecule agonists of the estrogen receptor alpha (ER-alpha) signaling pathway in the presence of an antagonist - cell viability counter screen (AID 1259386); further: nearly all actives have a fitted effect of over 30% in size; further: potency means the concentration at half of the fitted maximal effect
Method in brief: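 Compounds tested at 15 concentrations for 22 h at 37C alongside 10.0nM (final) ICI-182,780 antagonist, in VM7Luc4E2 cells grown in phenol red-free, charcoal-stripped medium. Viability read by CellTiter-Fluor fluorescence after 1 h reagent incubation.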

[10] = qHTS assay to identify small molecule antagonists of the progesterone receptor (PR) signaling pathway - cell viability counter screen (AID 1346798); further: nearly all actives have a fitted effect of over 50% in size; further: potency means the concentration at half of the fitted maximal effect
Method in brief: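 Same-well multiplex: after 16 hr at 37C with compound and R5020 stimulation, HEK293T cells carrying a UAS-bla reporter received LiveBLAzer substrate (2 hr RT), then CellTiter-Glo (30 min RT) for luminescent viability.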

[11] = qHTS assay to identify small molecule agonists of the progesterone receptor (PR) signaling pathway - cell viability counter screen (AID 1346799; calls by dose curve; further: nearly all actives have a fitted effect of over 45% in size)
Method in brief: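 Counter screen for cytotoxicity: compound-treated PR-UAS-bla HEK293T cells (16 hr, 37C, 5% CO2) were assayed with CellTiter-Glo, luminescence measured after 30 min at room temperature.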

[12] = qHTS assay to identify small molecule antagonists of the TGF-beta/Smad signaling pathway - cell viability counter screen (AID 1346824); further: nearly all actives have a fitted effect of over 50% in size
Method in brief: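 SBE-bla HEK 293T cells, incubated overnight, then compound plus 0.25 ng/mL TGF-beta1 (stock added) for 5 hr at 37 C. Viability was read in the same wells by CellTiter-Glo luminescence after 30 min at room temperature.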

[13] = qHTS assay to identify small molecule agonists of the TGF-beta/Smad signaling pathway - cell viability counter screen (AID 1346829); further: top concentration of the series differs between compounds; nearly all actives have a fitted effect of over 45% in size
Method in brief: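 In parallel with the Smad reporter read, viability of HEK 293T cells stably carrying SBE-bla is quantified by ATP luminescence following 5 hr compound treatment.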

[14] = qHTS assay to identify small molecule agonists of the TGF-beta/Smad signaling pathway (AID 1346859; active means well fitted activation curve with a large enough effect in the signal ratio in the repeat runs, not every such curve was filed as active; the % refers to the signal ratio; further: series mostly up to about 77 µM)
Method in brief: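 Smad-responsive beta-lactamase reporter cells (HEK 293T) received compounds from DMSO stocks after overnight attachment, were incubated 5 hr, then treated 2 hr with FRET substrate before dual-emission fluorescence measurement (405 nm excitation).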

[15] = target: Thyrotropin-releasing hormone receptor (Homo sapiens) (UniProt P34981); experiment: qHTS assay to identify small molecule agonists of the thyrotropin-releasing hormone receptor (TRHR) signaling pathway (AID 1346891; calls by dose curve; further: potency means the concentration at half of the fitted maximal effect;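 on activation: HEK293 cells expressing TRHR with calcium dye readout; series mostly up to about 58 µM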)
Method in brief: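 Agonist-mode calcium mobilisation screen: TRHR-transfected HEK293 cells cultured overnight (18 h), dye-loaded for 2 h at 37 °C, exposed to compounds, and monitored by fluorescence for 3 min.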

[16] = target: Progesterone receptor (Homo sapiens) (UniProt P06401); experiment: qHTS assay to identify small molecule agonists of the progesterone receptor (PR) signaling pathway (AID 1346784; calls by dose curve; further: nearly all actives have a fitted effect of over 30% in size)
Method in brief: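 Agonist mode, quantitative HTS format in a HEK 293T line expressing a UAS-controlled beta-lactamase reporter; 16 hr compound exposure at 37C in 2% charcoal-stripped FBS, then LiveBLAzer B/G FRET fluorescence.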

[17] = target: Progesterone receptor (Homo sapiens) (UniProt P06401); experiment: qHTS assay to identify small molecule antagonists of the progesterone receptor (PR) signaling pathway (AID 1346795; active means well fitted inhibition curve with a large enough effect in the signal ratio in the repeat runs, not every such curve was filed as active; the % refers to the signal ratio; further: potency means the concentration at half of the fitted maximal effect)
Method in brief: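 HEK293T PR-UAS-bla reporter cells in charcoal-stripped serum (2%) received compound after a 6 hr settling period, followed by R5020 agonist at 1 nM final; 16 hr incubation preceded the FRET substrate step and fluorescence measurement.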

[18] = target: Thyrotropin-releasing hormone receptor (Homo sapiens) (UniProt P34981); experiment: qHTS assay to identify small molecule antagonists of the thyrotropin-releasing hormone receptor (TRHR) signaling pathway (AID 1346877; active means well fitted inhibition curve with a large enough effect in the repeat runs, not every such curve was filed as active; further: series mostly up to about 51 µM)
Method in brief: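 Antagonist mode: after a 5 min room-temperature compound exposure, cells were stimulated with 1 nM (final) TRH. Dye-loaded TRHR-HEK293 cells were used, and calcium-dependent fluorescence was followed for 3 min, with 15-point titrations run in triplicate.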

[19] = target: Androgen receptor (Homo sapiens) (UniProt P10275); experiment: qHTS assay to identify small molecule agonists of the androgen receptor (AR) signaling pathway in the presence of an antagonist (AID 1259381; calls by dose curve; further: nearly all actives have a fitted effect of over 15% in size)
Method in brief: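 Agonist-mode confirmation run against 3.0 uM final nilutamide: compounds titrated at 15 concentrations onto MDA-kb2 MMTV-luciferase reporter cells. Luminescence measured with ONE-Glo following 16 hr incubation, 37C, 0% CO2.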

[20] = target: Estrogen receptor (Homo sapiens) (UniProt P03372); experiment: qHTS assay to identify small molecule agonists of the estrogen receptor alpha (ER-alpha) signaling pathway in the presence of an antagonist (AID 1259383; calls by dose curve; further: top concentration of the series differs between compounds; nearly all actives have a fitted effect of over 15% in size)
Method in brief: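 Agonist-mode confirmation run in the presence of 10.0nM (final) ICI-182,780 antagonist. The reporter was ERE-driven luciferase in VM7Luc4E2 cells, grown in charcoal-stripped serum. Cells were exposed to 15-concentration compound series for 22hr, then ONE-Glo luminescence was read.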

Measured: Potency

Chain of Thyrotropin receptor (Homo sapiens) (P16473 whole entry, looked up): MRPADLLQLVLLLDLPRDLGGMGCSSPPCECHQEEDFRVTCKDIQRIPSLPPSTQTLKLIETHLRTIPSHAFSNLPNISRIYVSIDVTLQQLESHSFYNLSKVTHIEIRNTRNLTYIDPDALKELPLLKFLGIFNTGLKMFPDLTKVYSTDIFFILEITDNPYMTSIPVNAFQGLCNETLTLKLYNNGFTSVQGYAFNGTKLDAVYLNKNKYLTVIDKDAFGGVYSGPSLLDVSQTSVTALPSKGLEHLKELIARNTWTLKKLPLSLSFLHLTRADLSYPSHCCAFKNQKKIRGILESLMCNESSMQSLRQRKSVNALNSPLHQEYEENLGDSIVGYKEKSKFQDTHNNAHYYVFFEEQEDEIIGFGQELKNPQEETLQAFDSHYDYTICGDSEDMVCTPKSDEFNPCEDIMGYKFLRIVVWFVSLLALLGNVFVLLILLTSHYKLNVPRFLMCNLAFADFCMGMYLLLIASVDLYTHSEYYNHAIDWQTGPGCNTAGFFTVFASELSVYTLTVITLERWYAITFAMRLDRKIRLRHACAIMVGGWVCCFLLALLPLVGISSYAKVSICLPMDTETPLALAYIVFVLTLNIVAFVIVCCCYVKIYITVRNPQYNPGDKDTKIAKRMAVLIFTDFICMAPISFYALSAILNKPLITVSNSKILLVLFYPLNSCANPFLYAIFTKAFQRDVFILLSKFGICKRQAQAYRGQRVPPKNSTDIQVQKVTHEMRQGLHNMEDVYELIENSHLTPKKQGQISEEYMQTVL
Chain of Thyrotropin-releasing hormone receptor (Homo sapiens) (P34981 whole entry, looked up): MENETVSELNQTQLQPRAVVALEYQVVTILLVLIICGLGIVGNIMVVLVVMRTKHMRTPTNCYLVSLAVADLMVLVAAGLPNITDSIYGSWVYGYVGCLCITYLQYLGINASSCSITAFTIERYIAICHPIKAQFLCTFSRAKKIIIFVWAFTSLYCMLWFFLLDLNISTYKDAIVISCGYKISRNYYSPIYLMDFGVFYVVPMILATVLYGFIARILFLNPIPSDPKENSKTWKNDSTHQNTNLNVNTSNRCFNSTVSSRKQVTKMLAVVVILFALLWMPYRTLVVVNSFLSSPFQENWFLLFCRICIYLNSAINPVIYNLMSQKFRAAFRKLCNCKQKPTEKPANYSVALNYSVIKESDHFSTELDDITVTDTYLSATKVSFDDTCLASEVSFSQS
Chain of Estrogen receptor beta (Homo sapiens) (Q92731 whole entry, looked up): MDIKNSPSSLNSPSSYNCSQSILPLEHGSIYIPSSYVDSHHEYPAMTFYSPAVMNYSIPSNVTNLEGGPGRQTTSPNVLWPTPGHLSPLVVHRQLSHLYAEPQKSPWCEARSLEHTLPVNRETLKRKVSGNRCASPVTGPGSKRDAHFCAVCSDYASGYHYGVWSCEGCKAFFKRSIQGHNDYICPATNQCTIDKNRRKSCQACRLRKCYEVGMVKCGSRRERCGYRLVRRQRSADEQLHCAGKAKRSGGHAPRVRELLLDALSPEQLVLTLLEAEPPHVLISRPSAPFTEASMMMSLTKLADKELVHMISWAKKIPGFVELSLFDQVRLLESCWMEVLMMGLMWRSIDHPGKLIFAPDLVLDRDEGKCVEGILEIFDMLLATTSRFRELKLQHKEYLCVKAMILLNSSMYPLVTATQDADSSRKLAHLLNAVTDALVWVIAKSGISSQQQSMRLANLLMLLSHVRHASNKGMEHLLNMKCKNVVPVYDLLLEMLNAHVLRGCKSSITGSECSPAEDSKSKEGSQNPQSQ
Chain of Androgen receptor (Homo sapiens) (P10275 whole entry, looked up): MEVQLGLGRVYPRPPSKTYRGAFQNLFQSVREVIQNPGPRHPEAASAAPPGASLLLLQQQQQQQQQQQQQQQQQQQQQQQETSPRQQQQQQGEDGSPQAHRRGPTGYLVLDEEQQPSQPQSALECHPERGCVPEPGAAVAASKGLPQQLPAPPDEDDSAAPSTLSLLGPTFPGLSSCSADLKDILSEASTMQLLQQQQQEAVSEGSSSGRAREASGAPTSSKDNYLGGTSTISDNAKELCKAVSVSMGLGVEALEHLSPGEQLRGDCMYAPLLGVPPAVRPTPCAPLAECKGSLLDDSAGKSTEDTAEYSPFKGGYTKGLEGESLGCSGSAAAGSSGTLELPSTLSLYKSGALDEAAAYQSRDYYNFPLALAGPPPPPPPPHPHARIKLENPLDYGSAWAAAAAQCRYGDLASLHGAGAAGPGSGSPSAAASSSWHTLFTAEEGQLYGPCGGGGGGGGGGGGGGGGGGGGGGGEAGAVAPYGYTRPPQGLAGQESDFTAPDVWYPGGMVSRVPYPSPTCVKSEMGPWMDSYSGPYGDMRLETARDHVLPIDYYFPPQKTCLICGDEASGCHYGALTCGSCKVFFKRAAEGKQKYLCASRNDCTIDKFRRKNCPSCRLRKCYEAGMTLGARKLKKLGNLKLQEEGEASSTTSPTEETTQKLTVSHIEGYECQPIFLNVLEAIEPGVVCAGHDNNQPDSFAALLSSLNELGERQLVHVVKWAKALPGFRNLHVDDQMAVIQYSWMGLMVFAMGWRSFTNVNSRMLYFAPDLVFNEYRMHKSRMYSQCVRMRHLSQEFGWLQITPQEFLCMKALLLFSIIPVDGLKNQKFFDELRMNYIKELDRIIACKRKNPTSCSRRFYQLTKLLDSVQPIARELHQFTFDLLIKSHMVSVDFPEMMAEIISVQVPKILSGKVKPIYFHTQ
Chain of Progesterone receptor (Homo sapiens) (P06401 whole entry, looked up): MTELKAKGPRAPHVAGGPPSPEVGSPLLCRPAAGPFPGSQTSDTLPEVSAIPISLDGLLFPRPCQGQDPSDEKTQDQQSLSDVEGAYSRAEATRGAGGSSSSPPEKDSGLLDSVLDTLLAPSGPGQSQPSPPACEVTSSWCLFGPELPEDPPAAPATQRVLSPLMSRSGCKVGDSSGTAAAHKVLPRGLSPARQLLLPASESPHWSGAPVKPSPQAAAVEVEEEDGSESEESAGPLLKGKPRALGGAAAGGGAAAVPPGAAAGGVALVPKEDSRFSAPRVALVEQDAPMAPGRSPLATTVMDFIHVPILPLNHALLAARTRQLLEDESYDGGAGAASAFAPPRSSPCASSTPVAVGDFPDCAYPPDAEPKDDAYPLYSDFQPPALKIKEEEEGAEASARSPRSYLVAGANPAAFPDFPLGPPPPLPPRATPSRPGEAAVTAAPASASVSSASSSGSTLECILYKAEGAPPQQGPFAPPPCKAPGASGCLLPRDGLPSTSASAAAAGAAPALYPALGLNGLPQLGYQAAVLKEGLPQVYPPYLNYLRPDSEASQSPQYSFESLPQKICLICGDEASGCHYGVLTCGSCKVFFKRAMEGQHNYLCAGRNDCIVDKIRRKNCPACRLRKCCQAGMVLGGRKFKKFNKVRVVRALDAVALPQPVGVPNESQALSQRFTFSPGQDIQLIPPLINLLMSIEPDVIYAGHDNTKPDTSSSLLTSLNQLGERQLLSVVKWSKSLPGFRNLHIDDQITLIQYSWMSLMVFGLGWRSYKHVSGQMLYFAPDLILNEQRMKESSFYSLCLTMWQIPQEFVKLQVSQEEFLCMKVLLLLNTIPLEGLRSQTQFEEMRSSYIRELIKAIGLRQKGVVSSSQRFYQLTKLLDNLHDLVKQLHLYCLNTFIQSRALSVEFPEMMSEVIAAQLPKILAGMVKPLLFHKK
Chain of Estrogen receptor (Homo sapiens) (P03372 whole entry, looked up): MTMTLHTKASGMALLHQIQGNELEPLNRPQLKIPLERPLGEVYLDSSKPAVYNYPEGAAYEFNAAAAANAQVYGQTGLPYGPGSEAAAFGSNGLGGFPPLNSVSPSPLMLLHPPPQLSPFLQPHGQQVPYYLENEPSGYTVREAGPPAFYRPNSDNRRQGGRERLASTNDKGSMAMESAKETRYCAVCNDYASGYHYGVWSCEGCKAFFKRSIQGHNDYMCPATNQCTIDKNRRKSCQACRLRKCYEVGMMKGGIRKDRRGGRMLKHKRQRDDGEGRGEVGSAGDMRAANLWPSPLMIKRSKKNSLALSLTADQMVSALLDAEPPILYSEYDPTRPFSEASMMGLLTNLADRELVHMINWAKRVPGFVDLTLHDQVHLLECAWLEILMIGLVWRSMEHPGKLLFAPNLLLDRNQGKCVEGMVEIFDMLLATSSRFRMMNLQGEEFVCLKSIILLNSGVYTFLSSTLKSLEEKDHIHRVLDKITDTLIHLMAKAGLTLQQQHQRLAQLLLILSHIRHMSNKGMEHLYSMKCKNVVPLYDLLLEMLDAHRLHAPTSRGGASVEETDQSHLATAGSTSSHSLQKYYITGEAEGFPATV

O=C(N[C@@H]1N=C(c2ccccc2F)c2cccc3c2N(CC3)C1=O)c1cc2ccccc2[nH]1
active: [15] 12 µM
not listed: [16] | [17] | [18] | [19] | [20]
inactive: all other assays above

CC1(C)C(C=C(Cl)Cl)C1C(=O)OC(C#N)c1ccc(F)c(Oc2ccccc2)c1 (stereo not drawn)
active: [17] 13.7 µM
not listed: [19] | [20]
inactive: all other assays above

OCC(Br)CBr (stereo not drawn)
not listed: [15] | [18] | [19] | [20]
inactive: all other assays above

CC(C)N(C(=O)CCl)c1ccccc1
active: [1] 12.2 µM and 9.69 µM | [3] 9.69 µM | [4] 54.5 µM | [5] 54.5 µM and 27.3 µM | [10] 61.1 µM and 48.6 µM
not listed: [6] | [8] | [9] | [12] | [14] | [17]
inactive: all other assays above

NC(=O)C(Cl)Cl
not listed: [7] | [8] | [13] | [18] | [19] | [20]
inactive: all other assays above

N#Cc1ccc(N(CC(N)=O)CC(F)(F)F)cc1C(F)(F)F
not listed: [14] | [17] | [19]
inactive: all other assays above

COc1ccc(Cc2nccc3cc(OC)c(OC)cc23)cc1OC
active: [1] 1.88 µM | [4] 18.8 µM | [9] 13.3 µM
not listed: [6] | [10] | [11] | [18] | [20]
inactive: all other assays above

CC(C)c1c(CN(C)C(C)Cc2ccccc2)n(C)n(-c2ccccc2)c1=O (stereo not drawn)
inactive: [1] | [2] | [4] | [6] | [7] | [16] | [12] | [13] | [18] | [15]
active: [3] 21.1 µM | [5] 6.68 µM

CNC(=O)CSP(=O)(OC)OC
not listed: [11] | [13] | [15] | [18] | [19]
inactive: all other assays above

O=NN(CCO)CCO
not listed: [9] | [15] | [18]
inactive: all other assays above

O=S(=O)(O)F
not listed: [14] | [15] | [18] | [19]
inactive: all other assays above

O=C(O)CCCCCCNC1c2ccccc2CCc2ccccc21
not listed: [15] | [18] | [19]
inactive: all other assays above

[O-][Cl+3]([O-])([O-])O
not listed: [7] | [8] | [14] | [19] | [20]
inactive: all other assays above

CCC1COC(Cn2cncn2)(c2ccc(Cl)cc2Cl)O1 (stereo not drawn)
active: [1] 54.5 µM | [17] 27.3 µM
not listed: [11] | [15] | [19]
inactive: all other assays above

c1ccc2nc(N3CCNCC3)ccc2c1
active: [5] 23.7 µM
not listed: [7] | [8] | [9] | [10] | [11] | [13] | [19]
inactive: all other assays above

C=CC(=C)C
not listed: [8] | [14] | [19] | [20]
inactive: all other assays above

CC(C)=CC1C(C(=O)OC(C#N)c2cccc(Oc3ccccc3)c2)C1(C)C (stereo not drawn)
not listed: [9] | [15] | [17] | [20]
inactive: all other assays above
